Values without a mark were called inactive.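 The calls were made as follows: active = compound whose curve gives half-maximal concentration under 30 µM, top-dose inhibition above a set limit, tight estimate; inactive = the rest.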

Chain of Integrin alpha-4 (Homo sapiens) (P13612 whole entry, looked up): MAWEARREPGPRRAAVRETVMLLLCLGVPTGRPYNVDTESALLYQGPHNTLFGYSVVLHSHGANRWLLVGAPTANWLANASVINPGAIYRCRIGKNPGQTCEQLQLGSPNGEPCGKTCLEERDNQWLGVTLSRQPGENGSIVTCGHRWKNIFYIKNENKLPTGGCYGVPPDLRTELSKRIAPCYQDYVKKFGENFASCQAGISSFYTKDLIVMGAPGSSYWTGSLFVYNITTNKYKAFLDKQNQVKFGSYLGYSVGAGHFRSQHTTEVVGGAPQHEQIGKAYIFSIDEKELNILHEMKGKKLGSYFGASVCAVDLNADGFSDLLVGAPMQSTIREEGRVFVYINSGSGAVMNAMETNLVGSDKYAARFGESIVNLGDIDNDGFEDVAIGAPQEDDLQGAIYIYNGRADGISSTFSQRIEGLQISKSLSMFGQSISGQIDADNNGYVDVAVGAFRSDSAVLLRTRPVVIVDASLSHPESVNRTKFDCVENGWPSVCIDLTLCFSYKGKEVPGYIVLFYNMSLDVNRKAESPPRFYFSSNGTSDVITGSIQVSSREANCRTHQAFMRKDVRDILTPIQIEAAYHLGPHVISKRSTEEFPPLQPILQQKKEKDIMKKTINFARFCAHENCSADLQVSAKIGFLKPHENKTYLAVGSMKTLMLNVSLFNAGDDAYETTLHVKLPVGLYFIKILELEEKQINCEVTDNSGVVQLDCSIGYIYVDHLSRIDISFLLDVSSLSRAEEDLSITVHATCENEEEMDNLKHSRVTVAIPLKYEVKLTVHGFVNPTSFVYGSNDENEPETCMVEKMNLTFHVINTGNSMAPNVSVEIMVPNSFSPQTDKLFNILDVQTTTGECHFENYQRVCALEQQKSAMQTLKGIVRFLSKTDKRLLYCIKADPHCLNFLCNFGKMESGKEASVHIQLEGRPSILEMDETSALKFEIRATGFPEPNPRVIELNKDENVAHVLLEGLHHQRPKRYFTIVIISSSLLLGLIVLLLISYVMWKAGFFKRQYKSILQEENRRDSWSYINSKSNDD

This test has as its target Integrin alpha-4 (Homo sapiens) (UniProt P13612). In words: VLA-4 allosteric modulator potency, dose response, cell-based, U937, HUTS-21 LIBS antibody, flow cytometry (AID 449766). Conditions: U937 cells, HUTS-21 LIBS mAb binding; series mostly up to 20 µM; inhibition: at the top concentration.
As a reminder, the inhibition is the change of the read-out against control, counted positive when it falls. For `COc1ccc(C2CC(=O)Nc3cc(OC)c(OC)cc32)cc1Br` (stereo not given), the “inhibition” value was -5.69%.
`CC(C)Oc1ccccc1C1CC(=O)Nc2cc3c(cc21)OCO3` (stereo not given): the “inhibition” value was 8.88%.
To `CCOCCCNC(=O)/C(C#N)=C/c1cc(Br)c(O)c(Br)c1` belongs -4.08%; to `COc1ccc(C2=Nn3c(nnc3-c3ccc(OC)cc3)SC2)cc1`, 4.28%; to `COc1ccc(C)cc1S(=O)(=O)Nc1cccc(C)c1`, 1.97%.
For `COc1ccc(-c2sc3ccccc3c2-c2ccc(OCCN3CCOCC3)cc2)cc1` the value was 4.56%; for `Nc1cc(S(=O)(=O)Nc2ccc(Br)cc2)ccc1Cl`, -7.23%.
For the compound `COc1cc(NC(=O)c2cc(S(=O)(=O)N3CCCCC3)ccc2N2CCOCC2)cc(OC)c1`, the “inhibition” value was 7.5%.
For `COc1cccc(C2CC(=O)Nc3cc(OC)c(OC)cc32)c1` (stereo not given) the value was -6.66%; for `Cc1ccc(NS(=O)(=O)c2ccc(-c3cnc(C4CC4)o3)cc2)c(C)c1`, 12.3%; for `CCOc1cccc(C2CC(=O)Nc3cc(OC)c(OC)cc32)c1` (stereo not given), 10.7%.
With `Cc1ccc(S(=O)(=O)Nc2ccc(N(C)C)cc2)cc1`, the “inhibition” value is -2.63%.
To `Cc1ccc(C(=O)c2cc([N+](=O)[O-])ccc2N2CCOCC2)c(C)c1` belongs 27%; to `COc1cccc(-c2sc3ccc(OC)cc3c2-c2ccc(OCCN3CCCC3)cc2)c1`, 25.2%.
Regarding `COc1ccc(-c2sc3cc4c(cc3c2-c2ccc(OCCN3CCOCC3)cc2)OCO4)cc1`, the “inhibition” value was 7.5%.
Regarding `O=C(c1ccccc1)c1cc([N+](=O)[O-])ccc1N1CCOCC1`, the “inhibition” value is 2.35%.
Turning to `COc1ccc(S(=O)(=O)Nc2c(F)cccc2F)cc1`, the “inhibition” value is -2.92%.
Regarding `Nc1ccc(NS(=O)(=O)c2ccccc2)cc1`, the “inhibition” value was 1.69%.
Consider `COCCNC(=O)/C(C#N)=C/c1c(F)cccc1Cl`, for which the “inhibition” value was 14.6%.
Regarding `O=C(Nc1ccccc1Cl)c1cc(S(=O)(=O)N2CCCCC2)ccc1N1CCOCC1`, the inhibition is -7.81% [at 0.25 µM].
As for `CCCOc1ccccc1C1CC(=O)Nc2cc3c(cc21)OCO3` (stereo not given), the “inhibition” value was 20.1%.
Take `Nc1cccc(S(=O)(=O)Nc2ccccc2)c1`: the “inhibition” value was 16.8%.
As for `CCOc1ccc(C(=O)c2cc([N+](=O)[O-])ccc2N2CCOCC2)cc1`, the “inhibition” value was 10.1%.
As to `COc1cc2c(cc1OC)C(c1ccc(Br)cc1)CC(=O)N2` (stereo not given), the “inhibition” value was 3.41%.
For `CCCCNC(=O)/C(C#N)=C/c1ccc(C(=O)OC)cc1`, the “inhibition” value was 6.29%.
For `O=C(Nc1ccc(OC(F)F)cc1)c1cc(S(=O)(=O)N2CCCCC2)ccc1N1CCOCC1` the value was 8.79%; for `Cc1ccc(C)c(NC(=O)c2cc(S(=O)(=O)N3CCCCC3)ccc2N2CCOCC2)c1`, 4.56%.
For `CCCCN1C(=O)C(=O)c2cc(Cl)ccc21` the value was 7.15%; for `Cc1ccc(C(=O)c2cc([N+](=O)[O-])ccc2N2CCOCC2)cc1C`, 12.6%; for `COCCNC(=O)/C(C#N)=C/c1cccc(/C=C(\C#N)C(=O)NCCOC)c1`, 35.2%.
For `COc1ccccc1-c1sc2cc3c(cc2c1-c1ccc(OCCN2CCCCC2)cc1)OCO3` the value was 35.6%; for `COCCNC(=O)/C(C#N)=C/c1ccc(C(=O)O)cc1`, 6.86%; for `CCOc1ccc(S(=O)(=O)Nc2cc(OC)ccc2OC)cc1`, -4.93% [at 0.74 µM].
`COC(=O)[C@@H]1[C@@H](C#N)C2(c3ccccc3-c3ccccc32)N(c2ccc(Cl)cc2)N1C#N`: the “inhibition” value was 10.6% [at 6.6 µM].
On to `O=C(Oc1ccc(F)cc1C(=O)/C=C/c1cccs1)c1cccc([N+](=O)[O-])c1`, for which the “inhibition” value is -28.2%.

For the origin of these results see PubChem BioAssay AID449766 (NMMLSC, 2010).
